The values that follow come from ChEMBL document CHEMBL1961873, “Compounds: GSK PKIS; Assays: Nanosyn kinase panel” (2012).

Assay [1] concerns Tyrosine-protein kinase ABL1 (Homo sapiens), P00519 [T315I]. The following applies: at 1 µM.
Assay [2] concerns Tyrosine-protein kinase ABL1 (Homo sapiens), P00519 [Y253F]. The following applies: at 0.1 µM.
For assay [3] the test system is unchanged. The following applies: at 1 µM.
Assay [4] deals with Tyrosine-protein kinase ABL1 (Homo sapiens) (UniProt P00519). The settings on record: at 0.1 µM.
Assay [5] shares this target. The settings on record: at 1 µM.
Assay [6] has as its target ALK tyrosine kinase receptor (Homo sapiens) (UniProt Q9UM73). The following applies: at 0.1 µM.
Assay [7] has the same target. The following applies: at 1 µM.
The target of assay [8] is Tyrosine-protein kinase ABL2 (Homo sapiens) (UniProt P42684). The following applies: at 0.1 µM.
Tyrosine-protein kinase ABL2 (Homo sapiens), sequence (P42684 whole entry): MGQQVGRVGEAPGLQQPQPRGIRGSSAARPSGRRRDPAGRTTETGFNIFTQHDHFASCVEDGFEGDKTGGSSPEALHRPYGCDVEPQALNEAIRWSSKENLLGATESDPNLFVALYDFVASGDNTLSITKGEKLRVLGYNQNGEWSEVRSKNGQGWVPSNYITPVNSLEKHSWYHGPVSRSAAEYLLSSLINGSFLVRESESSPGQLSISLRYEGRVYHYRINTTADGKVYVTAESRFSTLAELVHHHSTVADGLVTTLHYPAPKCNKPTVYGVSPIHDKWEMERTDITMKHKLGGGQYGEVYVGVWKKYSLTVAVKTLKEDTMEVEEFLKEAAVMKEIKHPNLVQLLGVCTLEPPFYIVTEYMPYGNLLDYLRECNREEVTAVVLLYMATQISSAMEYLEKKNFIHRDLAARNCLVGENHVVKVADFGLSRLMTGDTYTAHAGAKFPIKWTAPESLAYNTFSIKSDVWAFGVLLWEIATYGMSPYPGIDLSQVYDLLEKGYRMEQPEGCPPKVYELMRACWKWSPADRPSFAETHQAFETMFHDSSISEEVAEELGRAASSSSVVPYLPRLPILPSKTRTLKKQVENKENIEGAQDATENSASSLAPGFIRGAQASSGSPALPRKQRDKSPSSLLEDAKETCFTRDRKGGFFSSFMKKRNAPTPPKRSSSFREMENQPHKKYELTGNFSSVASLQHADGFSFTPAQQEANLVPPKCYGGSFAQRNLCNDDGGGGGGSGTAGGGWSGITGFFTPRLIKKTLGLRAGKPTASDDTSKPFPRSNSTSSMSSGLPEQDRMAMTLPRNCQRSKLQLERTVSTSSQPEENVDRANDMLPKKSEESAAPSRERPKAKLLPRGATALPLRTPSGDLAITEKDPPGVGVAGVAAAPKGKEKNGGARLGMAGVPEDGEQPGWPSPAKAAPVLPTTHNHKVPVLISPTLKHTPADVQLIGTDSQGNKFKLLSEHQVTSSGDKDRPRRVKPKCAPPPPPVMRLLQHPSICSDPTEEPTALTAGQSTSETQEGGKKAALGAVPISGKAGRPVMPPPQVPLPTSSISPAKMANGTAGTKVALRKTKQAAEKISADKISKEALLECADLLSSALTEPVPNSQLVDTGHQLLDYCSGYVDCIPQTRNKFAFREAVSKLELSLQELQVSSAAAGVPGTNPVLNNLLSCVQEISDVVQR
Assay [9] has the same target. The settings on record: at 1 µM.
Assay [10] has as its target Tyrosine-protein kinase receptor UFO (Homo sapiens) (UniProt P30530). The settings on record: at 0.1 µM.
Assay [11] has the same target. The following applies: at 1 µM.
Assay [12] addresses Tyrosine-protein kinase Blk (Homo sapiens) (UniProt P51451). The following applies: at 0.1 µM.
Assay [13] has the same target. The settings on record: at 1 µM.
Assay [14] has as its target T1, Cytoplasmic tyrosine-protein kinase BMX (Homo sapiens) (UniProt P51813).
T1 sequence (whole entry): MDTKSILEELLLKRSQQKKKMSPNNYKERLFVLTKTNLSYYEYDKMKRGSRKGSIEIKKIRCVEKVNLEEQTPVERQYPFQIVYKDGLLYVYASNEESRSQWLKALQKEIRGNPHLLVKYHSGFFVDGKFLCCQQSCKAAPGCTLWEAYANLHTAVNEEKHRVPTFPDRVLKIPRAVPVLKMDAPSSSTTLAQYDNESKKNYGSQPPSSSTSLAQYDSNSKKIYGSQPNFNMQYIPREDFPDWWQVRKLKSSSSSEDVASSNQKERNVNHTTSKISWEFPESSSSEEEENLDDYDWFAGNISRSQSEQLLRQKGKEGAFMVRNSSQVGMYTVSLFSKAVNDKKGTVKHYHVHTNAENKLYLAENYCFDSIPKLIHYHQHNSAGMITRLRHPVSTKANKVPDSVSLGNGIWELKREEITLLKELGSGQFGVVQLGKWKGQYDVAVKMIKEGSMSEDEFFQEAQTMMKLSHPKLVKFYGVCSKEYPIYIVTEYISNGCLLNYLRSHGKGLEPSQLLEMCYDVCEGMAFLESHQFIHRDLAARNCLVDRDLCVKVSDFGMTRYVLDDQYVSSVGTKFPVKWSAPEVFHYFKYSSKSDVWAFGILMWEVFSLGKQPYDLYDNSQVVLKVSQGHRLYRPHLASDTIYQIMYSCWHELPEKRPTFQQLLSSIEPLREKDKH
The settings on record: at 0.1 µM.

For assay [15], the target named is T1, Cytoplasmic tyrosine-protein kinase BMX (Homo sapiens). The settings on record: at 1 µM.
Assay [16] concerns the target Protein-tyrosine kinase 6 (Homo sapiens) (UniProt Q13882). The following applies: at 0.1 µM.
The target is the same in assay [17]. The following applies: at 1 µM.
Assay [18] deals with Tyrosine-protein kinase BTK (Homo sapiens) (UniProt Q06187). The settings on record: at 0.1 µM.
Assay [19] has the same target. The following applies: at 1 µM.
Assay [20] addresses Tyrosine-protein kinase CSK (Homo sapiens) (UniProt P41240). The following applies: at 0.1 µM.

Tyrosine-protein kinase receptor UFO (Homo sapiens), sequence (P30530 whole entry): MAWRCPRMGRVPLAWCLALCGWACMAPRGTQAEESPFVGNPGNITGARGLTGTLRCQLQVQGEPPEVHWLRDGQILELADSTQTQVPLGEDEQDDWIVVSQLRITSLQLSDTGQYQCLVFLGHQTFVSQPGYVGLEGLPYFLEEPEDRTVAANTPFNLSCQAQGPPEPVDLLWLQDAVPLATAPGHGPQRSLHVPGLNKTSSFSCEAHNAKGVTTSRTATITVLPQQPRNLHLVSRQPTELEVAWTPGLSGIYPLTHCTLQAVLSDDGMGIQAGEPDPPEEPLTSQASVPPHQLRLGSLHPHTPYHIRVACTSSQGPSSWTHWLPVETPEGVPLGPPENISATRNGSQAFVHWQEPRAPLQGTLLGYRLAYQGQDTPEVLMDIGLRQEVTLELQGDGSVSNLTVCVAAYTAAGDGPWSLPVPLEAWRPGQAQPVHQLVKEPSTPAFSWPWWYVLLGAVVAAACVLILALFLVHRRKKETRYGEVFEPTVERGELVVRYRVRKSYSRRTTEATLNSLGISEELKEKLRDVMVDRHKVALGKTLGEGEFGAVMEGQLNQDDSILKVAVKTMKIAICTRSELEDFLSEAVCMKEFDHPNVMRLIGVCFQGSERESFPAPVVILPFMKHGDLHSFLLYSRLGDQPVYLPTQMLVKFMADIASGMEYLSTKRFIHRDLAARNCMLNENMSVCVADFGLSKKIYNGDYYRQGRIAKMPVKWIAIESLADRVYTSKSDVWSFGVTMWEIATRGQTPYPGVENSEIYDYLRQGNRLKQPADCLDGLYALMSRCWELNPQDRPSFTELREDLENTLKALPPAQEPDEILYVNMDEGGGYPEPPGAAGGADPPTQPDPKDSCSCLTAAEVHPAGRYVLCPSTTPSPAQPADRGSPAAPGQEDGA
Tyrosine-protein kinase Blk (Homo sapiens), sequence (P51451 2-505 limits assumed): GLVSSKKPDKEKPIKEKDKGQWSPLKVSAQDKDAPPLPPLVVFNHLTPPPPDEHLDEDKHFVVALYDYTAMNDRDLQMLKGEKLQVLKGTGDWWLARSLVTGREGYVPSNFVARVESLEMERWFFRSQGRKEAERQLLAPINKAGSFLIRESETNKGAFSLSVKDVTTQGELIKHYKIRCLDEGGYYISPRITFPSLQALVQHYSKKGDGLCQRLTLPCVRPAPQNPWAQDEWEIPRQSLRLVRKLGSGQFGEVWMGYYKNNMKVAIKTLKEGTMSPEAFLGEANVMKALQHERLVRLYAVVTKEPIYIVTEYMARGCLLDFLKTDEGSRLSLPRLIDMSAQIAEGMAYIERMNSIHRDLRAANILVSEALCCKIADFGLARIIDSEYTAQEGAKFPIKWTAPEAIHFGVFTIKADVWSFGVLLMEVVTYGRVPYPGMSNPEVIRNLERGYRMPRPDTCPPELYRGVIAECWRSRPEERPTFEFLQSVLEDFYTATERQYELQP
Protein-tyrosine kinase 6 (Homo sapiens), sequence (Q13882 whole entry, looked up): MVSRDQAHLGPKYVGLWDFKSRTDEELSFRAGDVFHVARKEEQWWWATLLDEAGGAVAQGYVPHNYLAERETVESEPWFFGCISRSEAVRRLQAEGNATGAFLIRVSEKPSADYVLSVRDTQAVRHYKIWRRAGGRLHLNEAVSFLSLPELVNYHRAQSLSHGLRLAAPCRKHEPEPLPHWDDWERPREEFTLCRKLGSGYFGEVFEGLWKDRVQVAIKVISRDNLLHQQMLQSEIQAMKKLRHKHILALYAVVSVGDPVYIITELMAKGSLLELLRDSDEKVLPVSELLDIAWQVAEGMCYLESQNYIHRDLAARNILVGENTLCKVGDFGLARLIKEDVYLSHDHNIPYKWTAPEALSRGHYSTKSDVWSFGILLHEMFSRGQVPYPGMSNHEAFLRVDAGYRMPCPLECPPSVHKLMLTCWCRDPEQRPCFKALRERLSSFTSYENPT
ALK tyrosine kinase receptor (Homo sapiens), sequence (Q9UM73 19-1620 limits assumed): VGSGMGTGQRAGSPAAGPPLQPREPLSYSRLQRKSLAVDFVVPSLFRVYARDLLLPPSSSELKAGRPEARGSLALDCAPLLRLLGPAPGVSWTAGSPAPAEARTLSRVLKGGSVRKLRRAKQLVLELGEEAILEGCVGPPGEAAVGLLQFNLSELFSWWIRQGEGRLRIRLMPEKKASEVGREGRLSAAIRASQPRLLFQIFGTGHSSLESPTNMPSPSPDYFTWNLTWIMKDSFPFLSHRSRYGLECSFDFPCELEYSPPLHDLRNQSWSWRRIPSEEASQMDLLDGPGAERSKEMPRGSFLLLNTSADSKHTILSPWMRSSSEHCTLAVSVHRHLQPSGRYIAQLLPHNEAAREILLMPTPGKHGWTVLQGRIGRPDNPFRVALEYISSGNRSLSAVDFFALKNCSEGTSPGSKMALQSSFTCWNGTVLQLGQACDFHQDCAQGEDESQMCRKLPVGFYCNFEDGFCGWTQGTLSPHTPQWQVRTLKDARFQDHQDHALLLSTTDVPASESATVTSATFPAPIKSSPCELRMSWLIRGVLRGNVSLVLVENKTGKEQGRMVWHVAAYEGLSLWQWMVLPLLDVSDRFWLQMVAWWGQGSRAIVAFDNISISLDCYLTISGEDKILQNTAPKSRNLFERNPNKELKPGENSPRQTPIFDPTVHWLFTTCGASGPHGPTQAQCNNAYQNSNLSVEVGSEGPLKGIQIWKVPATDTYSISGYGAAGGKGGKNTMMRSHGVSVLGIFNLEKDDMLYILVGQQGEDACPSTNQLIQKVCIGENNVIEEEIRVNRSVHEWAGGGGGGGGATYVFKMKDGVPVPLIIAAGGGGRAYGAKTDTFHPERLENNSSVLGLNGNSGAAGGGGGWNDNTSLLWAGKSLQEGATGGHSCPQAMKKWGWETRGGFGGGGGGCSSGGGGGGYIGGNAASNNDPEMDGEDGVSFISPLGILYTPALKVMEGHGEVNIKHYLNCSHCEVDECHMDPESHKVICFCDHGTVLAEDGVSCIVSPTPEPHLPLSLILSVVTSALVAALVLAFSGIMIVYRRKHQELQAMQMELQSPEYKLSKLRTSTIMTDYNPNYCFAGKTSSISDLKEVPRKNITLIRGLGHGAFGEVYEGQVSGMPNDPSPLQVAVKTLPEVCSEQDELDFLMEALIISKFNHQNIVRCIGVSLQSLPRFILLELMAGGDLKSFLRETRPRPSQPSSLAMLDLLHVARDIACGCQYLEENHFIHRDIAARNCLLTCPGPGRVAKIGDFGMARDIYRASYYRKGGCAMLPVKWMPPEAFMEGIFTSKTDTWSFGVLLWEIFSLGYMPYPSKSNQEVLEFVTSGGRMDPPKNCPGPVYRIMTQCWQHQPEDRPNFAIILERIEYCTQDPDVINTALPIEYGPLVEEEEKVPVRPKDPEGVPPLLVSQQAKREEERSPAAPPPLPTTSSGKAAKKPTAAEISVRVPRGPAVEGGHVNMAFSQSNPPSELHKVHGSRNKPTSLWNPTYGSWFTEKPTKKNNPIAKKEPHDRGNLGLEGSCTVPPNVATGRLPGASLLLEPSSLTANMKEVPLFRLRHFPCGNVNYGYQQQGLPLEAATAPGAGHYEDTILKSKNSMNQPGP
Tyrosine-protein kinase CSK (Homo sapiens), sequence (P41240 2-450 limits assumed): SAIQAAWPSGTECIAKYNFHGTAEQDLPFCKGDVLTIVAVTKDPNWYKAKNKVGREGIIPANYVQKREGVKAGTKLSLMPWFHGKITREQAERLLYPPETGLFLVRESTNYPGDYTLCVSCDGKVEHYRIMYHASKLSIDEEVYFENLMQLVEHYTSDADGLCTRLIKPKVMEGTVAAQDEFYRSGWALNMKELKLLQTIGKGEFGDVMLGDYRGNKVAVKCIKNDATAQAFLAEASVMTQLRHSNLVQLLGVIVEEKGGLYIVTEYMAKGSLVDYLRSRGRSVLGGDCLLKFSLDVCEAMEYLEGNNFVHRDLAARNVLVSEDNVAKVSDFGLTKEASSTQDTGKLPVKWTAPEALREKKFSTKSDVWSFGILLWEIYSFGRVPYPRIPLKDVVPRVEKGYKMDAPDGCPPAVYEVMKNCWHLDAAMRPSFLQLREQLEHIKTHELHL

Regarding `CCS(=O)(=O)c1ccc(OC)c(Nc2ncc(-c3cccc(F)c3)o2)c1`, the inhibition (as a rule, the relative decrease from the control value, in per cent) in assay [1] was determined as 25.1%; in [2], 52.5%; in [3] it was 90.2%; in assay [4], 39.8%; in assay [5] it was 77.5%; in assay [6], 4.12%. The inhibition in assay [7] is 7.35%; in [8], 32.8%; in [9] it was 74.6%; in assay [10] it was -6.71%; in assay [11], -5.62%; in assay [12], 21.3%. Besides, the inhibition in assay [13] was 73.8%; in assay [14], 1.13%; in assay [15], 33%; in assay [16] it was 9.28%; in [17], 29.8%; in assay [18], 3.65%. Further, the values for the inhibition in assay [19] and in [20] were 28.6% and 7.64%, respectively.

Take `COC(=O)Nc1nc2cc(Oc3ccc(NC(=O)Nc4ccccc4)cc3)ccc2[nH]1`: the inhibition turned out to be 31.3% in assay [1]; 6.49% in assay [2]; 18.9% in assay [3]; 5.66% in [4]; 11.3% in assay [5]; 1.19% in assay [6]. Moreover, the inhibition was 2.23% in assay [7]; 9.07% in assay [8]; 16.8% in assay [9]; -7.01% in assay [10]; -3.64% in assay [11]; 2.65% in assay [12]. Also, the inhibition is 3.63% in assay [13]; 3.17% in assay [14]; 3.73% in [15]; 1.45% in [16]; 2.78% in assay [17]; 0.55% in [18]. The inhibition in assay [19] is 0.58%; in assay [20], 4.95%.

On to `CN1CCC(n2cnc(-c3ccc(F)cc3)c2-c2ccnc(NCCO)n2)CC1`, for which the inhibition in [1] is 6.42%; in assay [2], 2.79%; in assay [3], 4.11%; in [4], 3.67%; in assay [5], 6.5%; in assay [6], 3.71%. Besides, the inhibition was 5.43% in assay [7]; 3.07% in assay [8]; 2.99% in assay [9]; -4.58% in assay [10]; -5.39% in [11]; 3.74% in [12]. For the same compound, the inhibition in assay [13] was 2.11%; in assay [14], -6.22%; in [15], 4.95%; in [16] it was 3.29%; in [17] it was 6.89%; in assay [18], 0.96%. For the same compound, the inhibition in [19] is 0.09%; in [20], 7.33%.

As for `O=C(Nc1n[nH]c2nnc(-c3cccnc3)cc12)C1CC1`, the inhibition in assay [1] stood at 3.43%; in assay [2] it was 0.48%; in assay [3], 3.53%; in assay [4] it was 3.47%; in [5], 6.91%; in assay [6] it was 0.19%. In addition, the inhibition is 1.54% in assay [7]; 0.77% in [8]; 3.61% in assay [9]; 0.08% in [10]; 1.65% in assay [11]; 0.58% in assay [12]. In addition, the inhibition is 2.68% in assay [13]; -0.2% in assay [14]; 0.81% in assay [15]; -0.91% in [16]; -0.57% in assay [17]; 0.26% in assay [18]. Further, the inhibition was -0.1% in [19] and -1.49% in [20].

On to `O=C1Nc2ccccc2/C1=C1\CCc2cc(O)ccc21`, for which the inhibition turned out to be 16.2% in assay [1]; 5% in [2]; 15.6% in assay [3]; 3.68% in assay [4]; 15% in assay [5]; 5.54% in assay [6]. In addition, the inhibition in [7] was 25.4%; in [8], 2.63%; in assay [9], 9.37%; in assay [10] it was -8.77%; in assay [11], 1.9%; in assay [12], 4.37%. Besides, the inhibition in [13] was 22%; in assay [14] it was 0.61%; in assay [15], 7.52%; in [16], 5%; in [17] it was 4.05%; in assay [18], -0.87%. Besides, the results for the inhibition in assay [19] and in assay [20] were 0.47% and 5.49%, respectively.

Take `CC(C)c1ccc(-c2cc(-c3c[nH]nc3-c3ccccn3)ccn2)cc1`: the inhibition in [1] was 0.44%; in assay [2], 1.59%; in assay [3] it was 22.1%; in [4], 7.53%; in [5], 45.5%; in [6], 1.28%. The inhibition in assay [7] was 3.08%; in [8], 8.41%; in assay [9], 16.6%; in assay [10] it was -1.3%; in assay [11] it was 2.69%; in assay [12], 1.02%. Further, the inhibition in assay [13] was 0.42%; in assay [14], -0.47%; in [15], 2.05%; in assay [16], -0.52%; in assay [17], 0.14%; in assay [18], -1.28%. Also, the inhibition is -1.36% in assay [19] and 1.02% in [20].
